Test results as given in PubChem BioAssay AID492972 (The Scripps Research Institute Molecular Screening Center, 2010).
About 930 (0.27%) of roughly 340,000 compounds were called active.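 Rule for the calls: active = inhibition above the screen-wide average of all tested compounds plus 3 SD (cut at about 25% in these data); inactive = the rest.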 Only a selection was taken, and actives are over-represented in it overall.

What follows are compounds tested against Platelet-activating factor acetylhydrolase IB subunit alpha1 (Homo sapiens) (UniProt Q15102) (assay: inhibition of PAF acetylhydrolase 1B subunit 3 – biochemical, fluorescence polarization, human, primary screen (AID 492972;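 note: 0% = enzyme with DMSO only and 100% = wells lacking PAFAH1B3 protein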)). Conditions: recombinant PAFAH1B3, FP-rhodamine probe, at 3.39 µM, hits give high values.
Chain of Platelet-activating factor acetylhydrolase IB subunit alpha1 (Homo sapiens) (Q15102 whole entry, looked up): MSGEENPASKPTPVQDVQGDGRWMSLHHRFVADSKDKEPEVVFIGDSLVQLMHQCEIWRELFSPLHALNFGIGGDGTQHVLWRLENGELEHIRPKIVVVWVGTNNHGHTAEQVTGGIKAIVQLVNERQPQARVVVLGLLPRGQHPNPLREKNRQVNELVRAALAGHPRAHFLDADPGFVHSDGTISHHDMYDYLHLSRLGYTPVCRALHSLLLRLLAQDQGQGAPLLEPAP

| Compound | inhibition |
| --- | --- |
| COC(=O)N(c1ccc(OC)cc1)P1(=S)OCCC(C)O1 (stereo not given) | -0.56% (inactive) |
| O=C1NC(=O)N(c2ccc(F)cc2)C(=O)/C1=C/c1ccc2c(c1)CCCN2Cc1ccccc1 | 4.39% (inactive) |
| COC(=O)C(O)(c1ccc(NC(=O)c2ccco2)c(OC)c1)C(F)(F)F (stereo not given) | -1.88% (inactive) |
| CCCCCn1c(=O)c(C(=O)NCc2ccccn2)c(O)c2ccccc21 | 4.97% (inactive) |
| COc1ccc(N2C(=O)/C(=C/c3ccco3)C(=O)NC2=S)cc1 | 16.7% (inactive) |
| COc1cc(Cn2c(N)c(C(=O)NCc3ccco3)c3nc4ccccc4nc32)cc(OC)c1OC | 9.25% (inactive) |
| CCOC(=O)c1c(N)n(Cc2ccccc2)c2nc3ccccc3nc12 | 36.2% (active) |
| O=C1NC(=O)N(c2ccccc2)C(=O)/C1=C/c1ccc([N+](=O)[O-])s1 | 25.6% (active) |
| O=C(c1cc2nc(-c3ccccc3)cc(-c3ccccc3)n2n1)N1CCC2(CC1)OCCO2 | 1.81% (inactive) |
| CC/C(=N\NC(=O)c1ccccc1O)c1c(O)n(Cc2ccccc2)c(=O)[nH]c1=O | 13.4% (inactive) |
